# PINK1 expr mod: changes PINK1 expression | PINK1 immunofluorescence, high-content cytometry, 24 h | Potency, µM (series often up to 76.6 µM), without a hit: at the top dose activation (PINK1 increase), most hits filed as activators | 0.2% of 410,000 active | AID 624263; active = well fitted activation curve with a large enough effect; inconclusive = small, poorly fitted or top-dose-only effect; cell line not stated here; note: % of control where 0% means no effect; nearly all actives have a fitted effect of over 65% in size
#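 Fluorescence from anti-PINK1 antibody, together with nuclear and cell stains, was scanned on a laser-scanning cytometer. Before staining, stable-line cells were incubated 24 hours with compounds at 5 concentrations; primary antibody 12 h at 10 degrees C.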
# Epigenetic reg: derepresses silenced GFP reporter in murine cells. Potency, µM (series often up to 53.9 µM), for the others: top-dose GFP activation, actives largely listed as activators. 0.2% of 280,000 active. murine LDR cells, GFP reporter derepression, 30 h; note: % of control where 0% means no effect; nearly all actives have a fitted effect of over 60% in size
#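 Murine LDR cells bearing a silenced CMV-driven GFP reporter were exposed to compound for 30 h at 37 C. After PBS washes, GFP-positive cells (20-120 um objects) counted by laser-scanning microplate cytometry.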
# Nrf2 ARE act: activators of Nrf2 (ARE) signaling | AREc32 ARE-luciferase reporter (MCF7-derived line), luminescence, 24 h | Potency, µM (doses to about 46.1 µM), for inactives: top-dose activation, actives largely listed as activators | 0.31% of 410,000 active; note: % of control where 0% means no effect; nearly all actives have a fitted effect of over 65% in size
#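 Nrf2 activation is followed as ARE-luciferase induction in the AREc32 line after one day of compound treatment; luminescence is read with Steady-Glo.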
# A549 tox: kills or reduces viability of A549 cells in Nrf2 counter-screen; A549 ARE-Fluc cells, CellTiter-Fluor viability, 18-24 h; Potency, µM (titrated, usually from 46 µM), inactives show top-dose activity change, negative = cytotoxicity, actives largely listed as inhibitors; 0.16% of 390,000 active; AID 504648; note: % is set by controls: 0 for no effect and ±100 for the full control effect
#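 Cytotoxicity counterscreen: CellTiter-Fluor fluorescence was measured in A549 ARE_Fluc cells after 18-24 h of compound exposure in a concentration series. The subsequent BugLite luminescent read reports ARE-luciferase activity.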
# Nrf2 block: inhibitors of Nrf2 signaling; A549 ARE-Fluc reporter, luciferase luminescence, 18-24 h; Potency, µM (top dose mostly 46 µM), inactives show at the top dose activity change, negative = inhibition, usual class: inhibitors; 2.1% of 360,000 active; AID 504444; note: % is set by controls: 0 for no effect and ±100 for the full control effect; nearly all actives have a fitted effect of over 60% in size
#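 Two sequential reads on A549 ARE_Fluc cells exposed to compound for 18-24 h: a CellTiter-Fluor fluorescence read for viability, then a luciferase luminescence read for Nrf2/ARE activity.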
# The depositor's hits bear a star; ? = inconclusive; . = not tested or not shown; ! = not confirmed by another sample; [ ] = another dose, or the depositor's remark. Compounds with a hit are over-represented: about 2.4% of the library has one in this group of screens. Unless noted, calls come from the whole dose curve; as a rule, active = well fitted curve in the direction sought with a large enough effect; inconclusive = small, poorly fitted or top-dose-only effect, or another doubt; inactive = no such curve, though single readings can be large; an effect the other way counts as inactive or inconclusive. Potency is the fitted concentration of half-maximal effect.
SMILES,PINK1 expr mod,Epigenetic reg,Nrf2 ARE act,A549 tox,Nrf2 block
N#C/C(=N\Nc1cccc(F)c1)C(=O)C1CC1,14%,0%,0%,?,21µM*
Oc1ccccc1-c1nc(NCc2ccccc2)c2ccccc2n1,2%,.,3%,9%,?
Cc1ccc(-c2nnc(Nc3ccc4c(c3)nc(C)n4C)c3ccccc23)cc1,.,-2%,3%,?,21µM*
CCOC(=O)N1CCc2c(sc(NCc3cccs3)c2C(=O)Nc2cc(Cl)ccc2OC)C1,5%,0%,18%,-15%,.
COc1ccccc1-c1ccnc(-n2ncc(C(=O)NCCc3ccccn3)c2C)n1,0%,.,.,.,.
Cc1ccc(S(=O)(=O)N(CC(=O)O)c2ccc(Cl)cc2)cc1,.,1%,.,.,.
Cn1c(CN2CCCCC2)nc2cc(NC(=O)c3ccc(Cl)cc3)ccc21,-1%,1%,0%,-5%,5.8µM*
N=C1/C(=C\c2coc3ccccc3c2=O)C(=O)N=C2SC=CN12,13%,5%,18µM*,-2%,0%
COc1ccc(C(NC(=O)C(C)C)c2ccc3cccnc3c2O)cc1 (stereo unspecified),1%,3.5µM*,0%,-15%,?
CC(=O)Oc1ccc(C(=O)O)cc1OC(C)=O,-1%[38.3 µM],7%,-1%,1%,-8%
O=C(CN1CC(=O)Oc2ccccc21)OCC(=O)c1ccccc1,2%[38.3 µM],2%,?,?,6%
CCOc1ccc(CNS(=O)(=O)c2ccc3c(c2)CCCN3C(C)=O)cc1,-2%,1%,4%,4%,.
O=S1(=O)N=C(Oc2cccc(-c3ccccc3)c2)c2ccccc21,.,.,.,1%,25%
O=C(/C=C/c1cccc([N+](=O)[O-])c1)N1CCOCC1,-1%,0%,13µM*,2%,12%
CCC(C(=O)Nc1ccccc1F)n1nc(C)c2c(C)n(-c3ccccc3)nc2c1=O (stereo unspecified),4%,.,0%,0%,-12%
Cc1ccc(NCCC(=O)c2cccs2)cc1C,2%,2%,22µM*,3%,?
CCC(=O)N(Cc1cc(=O)[nH]c2ccccc12)c1ccccc1,1%,2%,0%,6%,3%
COC(=O)C1CCN(Cc2ccc3c(c2)CN(C(=O)c2sc(C)nc2C)CCO3)CC1,0%,.,.,.,.
CC(/C=N/NC(=O)c1cccnc1)=C\c1ccco1,.,-1%,?,7%,12%
Cc1cc(C)c2sc(NC(=O)c3ccc([N+](=O)[O-])o3)nc2c1,2%,.,7.9µM*,-10%,11%
CCN(CC)c1ccc2c(-c3ccc(S(=O)(=O)O)cc3S(=O)(=O)[O-])c3ccc(=[N+](CC)CC)cc-3oc2c1,1%,.,0%,12µM*,?
COc1ccc(Br)cc1CN(C)CC(=O)Nc1c(Cl)ccc(C)c1Cl,0%,0%,3%,?,18µM*
Cc1ccc(-c2cn3c(n2)sc2cc(C(=O)NC4CCCCC4)ccc23)cc1,1%,0%,3%,-1%,7%
Cc1c(C(=O)NCc2ccccc2Cl)sc2ncnc(NCC3CCCO3)c12 (stereo unspecified),1%,.,.,.,.
CCOc1ccccc1N1CCN(C(=O)c2cc(-c3cc(OC)ccc3OC)nc3ccccc23)CC1,-1%,.,3%,-7%,21µM*
SMILES,PINK1 expr mod,Epigenetic reg,Nrf2 ARE act,A549 tox,Nrf2 block
Cc1c(N2C(=O)/C(=C/c3ccc(N(C)C)cc3)N(C)C2=S)c(=O)n(-c2ccccc2)n1C,1%,.,-1%,23µM*,-8%
O=C(Cc1cccs1)Nc1cccc(-c2nnc(-c3ccco3)o2)c1,0%,-1%,4%,-4%,-14%
Cc1sc2ncnc(N3CCC(C(=O)Nc4ccc(Br)cc4Br)CC3)c2c1C,0%,.,0%,-13%,21µM*
CCSC(C)CC1C/C(=N/O)c2c(CC)noc2C1 (stereo unspecified),?,3%,0%,-5%[1.84 µM],23µM*
COc1ccc(S(=O)(=O)N2CCCCCC2)cc1NC(=O)Cc1cc(OC)c(OC)c(OC)c1,3%,0%,0%,-4%,-24%
O=C(C[C@H]1C[C@H](C(=O)N2CCCCC2)[C@@]2(CCc3ccccc3)c3[nH]c4ccc(Cl)cc4c3CCN2C1=O)NCCc1ccccn1,0%,.,0%,?,21µM*
CCOC(=O)c1c(C)nc2c(c1-c1ccccc1)C(=O)c1ccccc1-2,9%[38.3 µM],-1%,-1%,-19%,13µM*
Cc1c(C(=O)NCCN2CCC(c3ccccc3)CC2)cnn1-c1nccc(-c2cccs2)n1,1%,.,.,.,.
COC(=O)c1scc(C#N)c1N/N=C(\C#N)S(=O)(=O)c1ccc(Cl)cc1,?,-1%,?,?,?
CNC(=O)c1c(NC(=O)c2nc(SCc3ccc(C)cc3)ncc2Cl)sc2c1CCCC2,1%,22µM*,-1%,?,-5%
CCOC(=O)Nc1ccc2c(c1)C(=NO)c1ccccc1-2,-6%,.,7%,-6%,?
COc1cc(OC)c2ccc(=O)oc2c1C(CCN1CCCC(C)C1)c1ccc2c(c1)OCO2 (stereo unspecified),0%,1%,6%,16µM*,14%
COc1ccc(-c2nc3cc(C)ccc3cc2CN(C(=O)c2cc(C)nn2C)C2CC2)cc1OC,0%,.,.,.,.
Cc1ncc2c(c1CNC(=O)c1ccc3c(c1)OCO3)CCN(C(=O)c1scc3c1CCCC3)C2,-1%,.,.,.,.
COCCn1c(SCC(=O)NCc2ccccc2)nc2ccccc21,0%,.,0%,11%,-8%
CN1CCN(c2nc3c(c(=O)n(C)c(=O)n3C)n2Cc2cccc3ccccc23)CC1,-1%,0%,0%,-3%,1%
O=[S+]([O-])(c1ccc2c(c1)OCCO2)N1CCN([S+](=O)([O-])c2ccccc2Br)CC1,.,.,.,1%,4%
COc1ccc(-n2c(SCc3cccnc3)nc3c(c2=O)SCC3)cc1OC,0%,-3%,-1%,0%,?
O=C(O)CCC(=O)Nc1sc2c(c1C(=O)Nc1ccccc1)CCCCC2,1%,0%,14µM*!,-1%,14%
CC1CC(=O)c2c(cc3c(-c4c(O)cc(O)c5c(O)c6c(cc45)OC(C)CC6=O)c(O)cc(O)c3c2O)O1 (stereo unspecified),2%,15%,-1%,?,12µM*
COc1ccc(/C=N/NC(=O)c2cccc([N+](=O)[O-])c2)cc1OC(=O)c1ccc(C)cc1,1%,-1%,0%,?,21µM*
Clc1ccc(-c2nnc(-c3ccccc3)c(-c3ccccc3)n2)cc1,8%,3%,-1%,3%,-14%
O=C(c1ccc(Cl)cc1)N(c1ccccn1)C1CCCCC1,4%,2%,-1%,1%,1%
N/C(=N\OC(=O)c1ccco1)c1cccc([N+](=O)[O-])c1,-1%,-3%,14µM*,1%,?
CCOC(=O)C1CCC(CN(Cc2c(Cl)cccc2Cl)S(=O)(=O)c2ccc(F)cc2)CC1 (stereo unspecified),-1%,5%,1%,-5%,.
COc1ccc(N2CCN(C(=O)c3cc(-c4cc(OC)ccc4OC)nc4ccccc34)CC2)cc1,-3%,.,7%,-17%,-29%
Cc1cc(Nc2cccc(Cl)c2)nc2ccc(NC(=O)c3cncc(Br)c3)cc12,-2%,-1%,-2%,?,18µM*

# Screens deposited in PubChem by National Center for Advancing Translational Sciences (NCATS).
